Among the data in ChEMBL document CHEMBL2218924, “A broad activity screen in support of a chemogenomic map for kinase signalling research and drug discovery” (Biochem J, 2013) are residual activity values, retold here.

Assay [1] has as its target T1, Ephrin type-A receptor 3 (Homo sapiens) (UniProt P29320).
T1 sequence (whole entry): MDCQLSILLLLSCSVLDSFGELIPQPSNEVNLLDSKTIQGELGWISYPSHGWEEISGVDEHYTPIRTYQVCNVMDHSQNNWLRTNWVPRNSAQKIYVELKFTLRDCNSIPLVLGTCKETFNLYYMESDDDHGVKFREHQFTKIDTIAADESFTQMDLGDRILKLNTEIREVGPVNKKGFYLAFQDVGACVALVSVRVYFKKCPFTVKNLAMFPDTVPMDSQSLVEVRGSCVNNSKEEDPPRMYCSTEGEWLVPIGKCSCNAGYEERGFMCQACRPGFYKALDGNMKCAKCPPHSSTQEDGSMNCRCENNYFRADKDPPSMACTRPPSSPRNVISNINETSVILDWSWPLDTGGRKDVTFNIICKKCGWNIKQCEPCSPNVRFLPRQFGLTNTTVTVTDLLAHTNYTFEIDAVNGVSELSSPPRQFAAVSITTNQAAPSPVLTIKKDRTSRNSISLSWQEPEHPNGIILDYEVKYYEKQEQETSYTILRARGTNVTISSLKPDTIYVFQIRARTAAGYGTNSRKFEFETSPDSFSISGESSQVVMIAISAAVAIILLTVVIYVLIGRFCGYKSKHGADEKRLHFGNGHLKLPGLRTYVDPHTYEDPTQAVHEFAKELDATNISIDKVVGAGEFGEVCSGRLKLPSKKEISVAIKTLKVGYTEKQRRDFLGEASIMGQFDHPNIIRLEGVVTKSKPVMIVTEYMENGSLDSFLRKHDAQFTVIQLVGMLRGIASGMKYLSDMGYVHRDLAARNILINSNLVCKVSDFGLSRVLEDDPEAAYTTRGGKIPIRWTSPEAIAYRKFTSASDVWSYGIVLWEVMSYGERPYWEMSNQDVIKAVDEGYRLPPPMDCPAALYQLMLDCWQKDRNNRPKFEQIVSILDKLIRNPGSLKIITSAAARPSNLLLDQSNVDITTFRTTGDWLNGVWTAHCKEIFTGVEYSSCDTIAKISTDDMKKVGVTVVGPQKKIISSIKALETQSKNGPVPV
The following applies: at 10 µM.

Assay [2] deals with Ephrin type-A receptor 5 (Homo sapiens) (UniProt P54756). The following applies: at 1 µM.
Chain of Ephrin type-A receptor 5 (Homo sapiens) (P54756 whole entry): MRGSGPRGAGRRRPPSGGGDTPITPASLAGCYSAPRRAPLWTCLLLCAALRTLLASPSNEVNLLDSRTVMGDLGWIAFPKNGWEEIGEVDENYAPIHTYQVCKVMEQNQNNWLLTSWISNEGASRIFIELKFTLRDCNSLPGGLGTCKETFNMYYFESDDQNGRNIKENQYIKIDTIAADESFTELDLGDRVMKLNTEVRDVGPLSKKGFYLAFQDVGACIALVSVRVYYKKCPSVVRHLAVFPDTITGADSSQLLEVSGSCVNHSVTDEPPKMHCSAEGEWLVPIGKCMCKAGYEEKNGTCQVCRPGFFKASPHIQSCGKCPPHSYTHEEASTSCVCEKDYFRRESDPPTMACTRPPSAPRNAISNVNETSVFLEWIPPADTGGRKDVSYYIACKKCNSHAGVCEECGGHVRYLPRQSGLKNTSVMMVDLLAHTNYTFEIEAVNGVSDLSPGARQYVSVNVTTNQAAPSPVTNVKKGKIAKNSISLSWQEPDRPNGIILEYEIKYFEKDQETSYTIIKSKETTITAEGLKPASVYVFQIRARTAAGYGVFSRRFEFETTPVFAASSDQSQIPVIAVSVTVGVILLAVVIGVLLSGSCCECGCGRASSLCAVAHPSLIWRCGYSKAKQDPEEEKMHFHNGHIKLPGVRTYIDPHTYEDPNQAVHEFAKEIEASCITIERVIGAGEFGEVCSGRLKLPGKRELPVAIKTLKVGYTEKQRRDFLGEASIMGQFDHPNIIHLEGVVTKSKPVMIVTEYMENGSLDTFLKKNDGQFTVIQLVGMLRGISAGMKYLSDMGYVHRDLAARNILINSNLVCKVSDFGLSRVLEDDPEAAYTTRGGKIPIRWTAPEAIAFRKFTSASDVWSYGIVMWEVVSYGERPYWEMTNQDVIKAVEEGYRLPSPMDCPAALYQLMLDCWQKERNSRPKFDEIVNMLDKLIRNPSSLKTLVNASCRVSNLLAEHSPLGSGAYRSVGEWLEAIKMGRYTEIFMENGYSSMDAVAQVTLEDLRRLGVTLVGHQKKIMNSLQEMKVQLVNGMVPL
For assay [3] the target is unchanged. The following applies: at 10 µM.
The target in assay [4] is Ephrin type-A receptor 7 (Homo sapiens) (UniProt Q15375). The following applies: at 1 µM.
Chain of Ephrin type-A receptor 7 (Homo sapiens) (Q15375 28-998 limits assumed): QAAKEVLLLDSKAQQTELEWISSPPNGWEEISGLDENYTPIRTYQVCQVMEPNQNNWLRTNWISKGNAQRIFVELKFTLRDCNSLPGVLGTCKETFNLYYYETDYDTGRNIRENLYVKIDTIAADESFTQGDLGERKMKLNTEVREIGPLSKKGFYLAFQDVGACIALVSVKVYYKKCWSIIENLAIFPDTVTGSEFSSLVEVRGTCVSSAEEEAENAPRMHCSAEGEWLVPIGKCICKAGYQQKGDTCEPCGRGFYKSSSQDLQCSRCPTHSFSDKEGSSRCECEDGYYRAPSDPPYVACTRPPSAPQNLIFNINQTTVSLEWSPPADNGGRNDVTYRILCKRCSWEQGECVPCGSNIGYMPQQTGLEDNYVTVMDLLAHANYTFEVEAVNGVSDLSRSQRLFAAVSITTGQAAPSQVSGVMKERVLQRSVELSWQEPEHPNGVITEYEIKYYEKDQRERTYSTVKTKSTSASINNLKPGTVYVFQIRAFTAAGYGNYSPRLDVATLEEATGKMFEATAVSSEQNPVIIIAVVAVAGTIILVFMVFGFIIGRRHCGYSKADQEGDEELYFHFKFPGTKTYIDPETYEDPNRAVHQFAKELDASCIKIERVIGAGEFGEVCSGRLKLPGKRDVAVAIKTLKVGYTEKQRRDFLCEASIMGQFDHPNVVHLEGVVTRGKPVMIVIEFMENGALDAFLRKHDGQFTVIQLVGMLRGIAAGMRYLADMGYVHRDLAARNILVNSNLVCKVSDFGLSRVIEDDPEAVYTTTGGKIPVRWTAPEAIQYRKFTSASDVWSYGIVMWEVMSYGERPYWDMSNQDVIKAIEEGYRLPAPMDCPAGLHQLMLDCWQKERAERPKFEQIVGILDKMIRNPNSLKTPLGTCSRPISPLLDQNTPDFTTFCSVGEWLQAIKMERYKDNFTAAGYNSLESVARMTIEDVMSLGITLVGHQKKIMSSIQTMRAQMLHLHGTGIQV
For assay [5] the target is unchanged. The following applies: at 10 µM.
The target in assay [6] is T2, Ephrin type-A receptor 8 (Homo sapiens) (UniProt P29322).
T2 sequence (whole entry): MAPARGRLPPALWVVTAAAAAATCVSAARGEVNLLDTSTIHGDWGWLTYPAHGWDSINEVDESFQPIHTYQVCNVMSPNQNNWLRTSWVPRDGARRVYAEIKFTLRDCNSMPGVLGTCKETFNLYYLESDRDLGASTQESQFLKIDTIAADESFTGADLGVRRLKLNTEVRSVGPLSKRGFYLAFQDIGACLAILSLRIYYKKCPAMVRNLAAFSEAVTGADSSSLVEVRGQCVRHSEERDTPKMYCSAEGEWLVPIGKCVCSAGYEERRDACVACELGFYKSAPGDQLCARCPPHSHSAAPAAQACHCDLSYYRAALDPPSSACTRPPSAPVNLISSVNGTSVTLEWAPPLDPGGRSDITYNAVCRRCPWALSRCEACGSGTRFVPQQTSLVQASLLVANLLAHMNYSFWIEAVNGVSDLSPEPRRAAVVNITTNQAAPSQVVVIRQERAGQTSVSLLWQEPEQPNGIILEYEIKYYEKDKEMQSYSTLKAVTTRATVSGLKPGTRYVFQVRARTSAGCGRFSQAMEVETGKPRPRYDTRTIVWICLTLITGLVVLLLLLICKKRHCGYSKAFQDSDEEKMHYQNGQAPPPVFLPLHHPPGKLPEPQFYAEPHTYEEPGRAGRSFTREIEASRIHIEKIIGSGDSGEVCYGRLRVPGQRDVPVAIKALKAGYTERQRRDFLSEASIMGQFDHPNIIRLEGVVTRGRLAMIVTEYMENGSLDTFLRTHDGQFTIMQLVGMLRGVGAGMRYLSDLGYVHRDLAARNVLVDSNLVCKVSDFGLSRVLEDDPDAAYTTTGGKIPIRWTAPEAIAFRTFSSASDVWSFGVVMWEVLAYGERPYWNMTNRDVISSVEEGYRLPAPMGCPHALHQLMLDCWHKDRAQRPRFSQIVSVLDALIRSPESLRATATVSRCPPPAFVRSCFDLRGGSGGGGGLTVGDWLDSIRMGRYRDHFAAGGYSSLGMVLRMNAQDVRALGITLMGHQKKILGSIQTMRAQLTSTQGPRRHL
As to conditions: at 1 µM.

Assay [7] concerns the target T2, Ephrin type-A receptor 8 (Homo sapiens). The following applies: at 10 µM.
Assay [8] deals with T3, Ephrin type-B receptor 1 (Homo sapiens) (UniProt P54762).
T3 sequence (whole entry): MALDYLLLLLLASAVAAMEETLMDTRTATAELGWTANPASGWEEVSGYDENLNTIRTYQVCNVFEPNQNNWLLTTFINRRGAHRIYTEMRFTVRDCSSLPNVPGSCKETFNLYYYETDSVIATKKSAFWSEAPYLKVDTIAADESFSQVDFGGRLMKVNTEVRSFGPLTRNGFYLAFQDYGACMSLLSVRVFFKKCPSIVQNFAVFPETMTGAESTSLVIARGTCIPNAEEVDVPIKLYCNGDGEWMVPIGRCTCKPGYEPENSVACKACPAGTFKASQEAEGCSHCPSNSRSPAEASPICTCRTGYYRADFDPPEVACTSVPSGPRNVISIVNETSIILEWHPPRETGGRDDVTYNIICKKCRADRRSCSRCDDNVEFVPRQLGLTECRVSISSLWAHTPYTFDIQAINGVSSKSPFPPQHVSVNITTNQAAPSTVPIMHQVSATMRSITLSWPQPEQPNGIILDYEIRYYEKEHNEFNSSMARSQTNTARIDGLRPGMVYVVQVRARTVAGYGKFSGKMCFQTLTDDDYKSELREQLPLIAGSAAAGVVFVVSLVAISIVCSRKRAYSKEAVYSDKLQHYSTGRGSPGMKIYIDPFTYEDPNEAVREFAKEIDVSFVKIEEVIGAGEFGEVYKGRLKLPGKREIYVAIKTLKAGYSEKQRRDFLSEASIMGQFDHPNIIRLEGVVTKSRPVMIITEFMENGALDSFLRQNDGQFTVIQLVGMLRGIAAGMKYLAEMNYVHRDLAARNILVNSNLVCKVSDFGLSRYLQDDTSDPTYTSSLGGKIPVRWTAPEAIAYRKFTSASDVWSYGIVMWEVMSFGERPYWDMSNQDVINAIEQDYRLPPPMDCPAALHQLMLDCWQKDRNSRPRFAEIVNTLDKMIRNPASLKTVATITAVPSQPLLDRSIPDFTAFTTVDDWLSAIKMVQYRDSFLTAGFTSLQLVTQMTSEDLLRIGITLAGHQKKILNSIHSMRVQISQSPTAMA
As to conditions: at 1 µM.

In assay [9] the target is T3, Ephrin type-B receptor 1 (Homo sapiens). The following applies: at 10 µM.
The target in assay [10] is T4, Ephrin type-B receptor 2 (Homo sapiens) (UniProt P29323).
T4 sequence (whole entry): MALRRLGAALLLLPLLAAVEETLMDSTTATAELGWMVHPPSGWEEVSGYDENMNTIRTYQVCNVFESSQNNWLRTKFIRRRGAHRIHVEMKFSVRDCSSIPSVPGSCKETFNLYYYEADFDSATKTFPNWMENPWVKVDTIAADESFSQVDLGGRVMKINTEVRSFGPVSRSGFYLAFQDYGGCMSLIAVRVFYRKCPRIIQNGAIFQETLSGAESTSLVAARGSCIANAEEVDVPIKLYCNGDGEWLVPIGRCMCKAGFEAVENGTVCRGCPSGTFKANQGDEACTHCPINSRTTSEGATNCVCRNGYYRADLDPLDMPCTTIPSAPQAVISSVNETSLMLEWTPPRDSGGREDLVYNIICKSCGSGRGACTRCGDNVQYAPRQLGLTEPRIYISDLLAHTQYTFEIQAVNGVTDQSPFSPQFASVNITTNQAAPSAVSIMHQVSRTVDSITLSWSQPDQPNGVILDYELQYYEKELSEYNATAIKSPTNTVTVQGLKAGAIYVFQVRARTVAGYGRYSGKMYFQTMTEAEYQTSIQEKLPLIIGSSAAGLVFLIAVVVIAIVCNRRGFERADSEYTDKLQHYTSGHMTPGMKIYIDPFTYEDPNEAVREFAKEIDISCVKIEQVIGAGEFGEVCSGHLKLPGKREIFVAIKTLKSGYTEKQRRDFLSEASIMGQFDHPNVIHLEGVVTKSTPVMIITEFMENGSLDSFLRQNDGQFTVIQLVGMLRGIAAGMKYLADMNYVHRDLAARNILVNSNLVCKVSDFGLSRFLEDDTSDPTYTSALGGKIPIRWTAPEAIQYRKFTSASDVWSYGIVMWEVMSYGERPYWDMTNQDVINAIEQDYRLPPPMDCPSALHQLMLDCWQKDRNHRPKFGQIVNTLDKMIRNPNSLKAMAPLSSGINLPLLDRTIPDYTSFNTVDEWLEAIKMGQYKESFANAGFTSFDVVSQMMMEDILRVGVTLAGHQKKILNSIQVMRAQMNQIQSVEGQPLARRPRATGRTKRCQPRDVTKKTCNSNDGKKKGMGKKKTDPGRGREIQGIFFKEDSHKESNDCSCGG
The following applies: at 1 µM.

For assay [11], the target named is T4, Ephrin type-B receptor 2 (Homo sapiens). As to conditions: at 10 µM.
In assay [12] the target is T5, Ephrin type-B receptor 4 (Homo sapiens) (UniProt P54760).
T5 sequence (whole entry): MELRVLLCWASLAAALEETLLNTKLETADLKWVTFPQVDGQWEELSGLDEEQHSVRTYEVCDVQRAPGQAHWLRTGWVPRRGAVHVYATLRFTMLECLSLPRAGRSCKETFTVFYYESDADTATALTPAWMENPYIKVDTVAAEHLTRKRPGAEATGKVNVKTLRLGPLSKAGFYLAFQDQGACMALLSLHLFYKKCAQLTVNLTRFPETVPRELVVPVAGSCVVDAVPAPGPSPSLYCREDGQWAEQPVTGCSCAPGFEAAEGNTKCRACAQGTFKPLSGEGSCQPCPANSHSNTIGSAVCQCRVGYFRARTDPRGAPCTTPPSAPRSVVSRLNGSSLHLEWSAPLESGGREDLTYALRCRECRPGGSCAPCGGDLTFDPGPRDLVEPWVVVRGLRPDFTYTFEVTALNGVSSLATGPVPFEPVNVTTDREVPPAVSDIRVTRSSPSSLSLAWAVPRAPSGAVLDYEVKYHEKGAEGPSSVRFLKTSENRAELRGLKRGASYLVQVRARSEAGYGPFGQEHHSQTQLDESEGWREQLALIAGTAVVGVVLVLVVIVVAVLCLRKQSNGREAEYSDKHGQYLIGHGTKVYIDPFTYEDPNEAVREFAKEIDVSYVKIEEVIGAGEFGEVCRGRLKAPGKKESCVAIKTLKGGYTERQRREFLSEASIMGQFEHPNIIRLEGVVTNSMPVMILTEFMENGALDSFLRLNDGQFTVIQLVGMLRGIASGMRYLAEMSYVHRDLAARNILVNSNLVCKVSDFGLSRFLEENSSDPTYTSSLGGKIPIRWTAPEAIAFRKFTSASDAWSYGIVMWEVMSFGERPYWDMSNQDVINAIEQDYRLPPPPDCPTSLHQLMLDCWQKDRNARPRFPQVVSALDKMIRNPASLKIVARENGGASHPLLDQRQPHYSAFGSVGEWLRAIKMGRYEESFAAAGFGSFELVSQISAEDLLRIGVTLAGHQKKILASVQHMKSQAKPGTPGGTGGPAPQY
The following applies: at 1 µM.

The target of assay [13] is T5, Ephrin type-B receptor 4 (Homo sapiens). The following applies: at 10 µM.
The target of assay [14] is Focal adhesion kinase 1 (Homo sapiens) (UniProt Q05397). The following applies: at 1 µM.
Chain of Focal adhesion kinase 1 (Homo sapiens) (Q05397 2-1052 limits assumed): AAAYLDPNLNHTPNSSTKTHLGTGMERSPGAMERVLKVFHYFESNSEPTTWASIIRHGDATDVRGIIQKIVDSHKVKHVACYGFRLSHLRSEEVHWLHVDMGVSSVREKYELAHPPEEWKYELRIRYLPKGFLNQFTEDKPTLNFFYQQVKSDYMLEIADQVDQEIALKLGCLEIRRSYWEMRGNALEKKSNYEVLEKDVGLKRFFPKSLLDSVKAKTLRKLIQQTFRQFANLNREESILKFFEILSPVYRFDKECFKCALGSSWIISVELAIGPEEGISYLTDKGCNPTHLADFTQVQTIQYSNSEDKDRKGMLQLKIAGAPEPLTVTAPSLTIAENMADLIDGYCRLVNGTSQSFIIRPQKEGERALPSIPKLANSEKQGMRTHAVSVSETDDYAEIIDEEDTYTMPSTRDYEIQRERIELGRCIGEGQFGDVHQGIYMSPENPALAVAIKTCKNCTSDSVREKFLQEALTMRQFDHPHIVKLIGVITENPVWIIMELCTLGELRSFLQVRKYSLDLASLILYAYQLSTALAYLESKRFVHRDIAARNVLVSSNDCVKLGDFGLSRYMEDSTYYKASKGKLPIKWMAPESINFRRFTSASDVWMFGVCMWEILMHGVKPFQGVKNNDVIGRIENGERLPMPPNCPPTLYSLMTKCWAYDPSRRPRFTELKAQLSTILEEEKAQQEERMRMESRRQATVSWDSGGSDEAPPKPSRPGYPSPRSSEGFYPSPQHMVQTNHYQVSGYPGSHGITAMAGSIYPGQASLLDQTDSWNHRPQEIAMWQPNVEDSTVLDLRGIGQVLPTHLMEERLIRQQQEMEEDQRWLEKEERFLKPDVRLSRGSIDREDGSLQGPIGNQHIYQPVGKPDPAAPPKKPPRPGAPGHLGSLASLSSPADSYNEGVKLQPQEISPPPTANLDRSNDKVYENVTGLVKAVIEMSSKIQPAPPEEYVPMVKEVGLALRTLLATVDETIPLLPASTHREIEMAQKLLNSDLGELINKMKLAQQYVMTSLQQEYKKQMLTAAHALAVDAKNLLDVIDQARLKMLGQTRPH

For `CCCCc1c(-c2ccc(O)cc2)[nH]c2nccnc12`, the residual activity (usually what remains of the control signal, in per cent) came to 30% in assay [1]; 95% in assay [2]; 66% in [3]; 83% in assay [4]; 39% in [5]; 90% in assay [6]. The residual activity in assay [7] was 58%; in assay [8], 64%; in [9], 22%; in assay [10], 96%; in [11] it was 82%; in assay [12], 74%. Further, the residual activity came to 16% in assay [13] and 76% in [14].
